Compound activity: PubChem BioAssay, Johns Hopkins Ion Channel Center
Shown are actives, neighbours in structure and some others; about 1.6% of the full set was active somewhere.
KCNQ2 inh: blocks the rat KCNQ2 potassium channel. O88943. CHO-K1 KCNQ2, FluxOR thallium flux, 20 min; stronger effect = lower value. B-score at 10 µM. 310,000 compounds, 1.1% hits. AID 2156;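 active = fluorescence ratio B-score at most minus 3 library SDs, with starting brightness B-score within 2 library SDs, cut at about -5.5 in these data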
Target sequence (O88943 whole entry, looked up): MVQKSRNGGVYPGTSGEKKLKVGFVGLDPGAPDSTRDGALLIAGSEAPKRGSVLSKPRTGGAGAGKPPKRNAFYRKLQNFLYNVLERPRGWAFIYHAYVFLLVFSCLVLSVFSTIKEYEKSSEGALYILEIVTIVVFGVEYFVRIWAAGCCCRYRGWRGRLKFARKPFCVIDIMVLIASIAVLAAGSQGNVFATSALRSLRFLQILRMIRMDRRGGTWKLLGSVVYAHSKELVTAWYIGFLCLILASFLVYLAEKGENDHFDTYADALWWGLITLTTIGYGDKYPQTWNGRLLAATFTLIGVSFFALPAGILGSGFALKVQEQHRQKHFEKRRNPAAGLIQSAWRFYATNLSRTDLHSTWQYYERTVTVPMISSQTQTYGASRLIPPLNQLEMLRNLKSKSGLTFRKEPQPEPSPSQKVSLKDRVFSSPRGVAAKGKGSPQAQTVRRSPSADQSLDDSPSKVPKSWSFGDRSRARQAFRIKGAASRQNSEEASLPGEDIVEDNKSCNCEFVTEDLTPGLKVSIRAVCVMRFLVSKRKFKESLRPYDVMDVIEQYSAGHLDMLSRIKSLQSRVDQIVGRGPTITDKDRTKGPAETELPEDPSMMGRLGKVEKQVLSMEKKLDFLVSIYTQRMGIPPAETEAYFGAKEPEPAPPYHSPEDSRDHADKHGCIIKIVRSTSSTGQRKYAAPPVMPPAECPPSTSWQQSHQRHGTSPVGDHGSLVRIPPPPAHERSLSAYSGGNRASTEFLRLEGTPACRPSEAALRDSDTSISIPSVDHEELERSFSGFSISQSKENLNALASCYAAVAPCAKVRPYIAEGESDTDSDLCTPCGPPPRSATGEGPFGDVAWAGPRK
KCNQ2 pot: potentiators of rat KCNQ2 potassium channel | O88943 | CHO-K1 KCNQ2, FluxOR thallium flux fluorescence; stronger effect = higher value | B-score at 10 µM | 310,000 compounds, 0.54% hits | AID 2239;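 active = fluorescence ratio B-score at least 3 SD of library B-scores, with initial fluorescence B-score within 3 of them, cut at about 5.3 in these data; same plate scores as AID 2156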;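 also: B-score of peak minus minimum over baseline fluorescence ratio after K+ and Tl+ stimulus; positive B-score means potentiation of KCNQ2 with more thallium influx and brighter signal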
Numbers without * were called inactive; i = inactive; · = no result given.

SMILES	KCNQ2 inh	KCNQ2 pot
Nc1nc(Cl)cc(Nc2ccccc2Cl)n1	i	3.4
CCn1c(=O)c(C(=O)NCc2ccc(OC)cc2)c(O)c2ccccc21	i	·
CCOC(=O)CC1C(=O)NCCN1C(=O)COc1ccc(C(C)(C)C)cc1 (stereo not given)	i	0.33
CCCCN(C)CCn1c(=S)[nH]c2cc(OCC)c(OCC)cc2c1=O	i	5.4*
Cc1ccc(C)c2nc(SCC(=O)N3CCCc4ccccc43)c(C#N)cc12	-7.7*	-7.7
COc1ccc(NC(=O)C(=O)NNC(=O)C(C)Oc2ccc(Cl)cc2Cl)cc1 (stereo not given)	i	20*
CC(C)c1ccc(/C=N/NC(=O)c2cccc(Cl)c2)cc1	i	·
CCOC(=O)c1csc(N/N=C2\CCc3ccccc32)n1	i	2.9
COc1ccc(C2CC(C)(c3ccc(OC)cc3OC)Nc3ccccc3N2)c(OC)c1 (stereo not given)	-6.4*	-6.4
O=C(Nc1ccc(OC(F)(F)F)cc1)C1CCCN(S(=O)(=O)c2cnc[nH]2)C1 (stereo not given)	i	·
O=C(CNC(=O)c1cccc(Br)c1)N/N=C/c1cc(Br)cc(Br)c1O	i	·
O=[N+]([O-])c1c(NCCCO)cc(Sc2nc3ccccc3s2)c2nonc12	i	·
Cc1cc(Cl)c(S(=O)(=O)N2CCN(c3ccc(F)cc3)CC2)cc1OCC(N)=O	i	0.29
CC12CCC(=O)N1C(C(=O)NCCc1ccccc1)CS2 (stereo not given)	i	·
COC(=O)c1cccnc1NC(=S)NC1CCCCC1	i	7.7*
COc1ccc(C(=O)Nc2ccccc2-c2ccccc2)cc1Cl	-6.2*	-6.2
O=C(CCN1C(=O)C2CCCCC2C1=O)NNC(=O)c1cccc(Cl)c1 (stereo not given)	i	0.27
CCc1csc(CCNC(=O)C2CCC(=O)N(CCc3cccc(F)c3)C2)n1 (stereo not given)	i	0.07
COc1ccc([N+](=O)[O-])cc1NC(=O)CSCc1ccccc1C	i	1.5
Cc1ccccc1OCC(O)CN1C(=O)c2ccccc2C1=O (stereo not given)	i	·
CCCCCNC(=O)c1cccc(S(=O)(=O)N2CC3(C)CC2CC(C)(C)C3)c1 (stereo not given)	i	2.2
Cc1ccc2c(c1)N(C(=O)CCC(=O)N1CCN(c3ccccc3)CC1)CCO2	i	0.01
COc1cccc(CNC(=O)CCC2CCCN(C(=O)c3cc4ccccc4o3)C2)c1 (stereo not given)	-6.4*	-6.4
CCCCCC(=O)Nc1cccc2ccccc12	i	5.7*
COc1ccc(C)cc1NC(=O)C(OC(=O)Cn1cnc2c1c(=O)n(C)c(=O)n2C)c1ccccc1 (stereo not given)	i	0.65
SMILES	KCNQ2 inh	KCNQ2 pot
CCN(C(=O)Cc1c(C(=O)O)n(CC)c2ccccc12)c1cccc(C(F)(F)F)c1	i	·
CN1CCN(c2ccc(Cl)cc2NC(=O)c2cccc(S(=O)(=O)N(C)C)c2)CC1	i	·
O=C(NS(=O)(=O)Oc1cccc(Cl)c1Cl)OC[C@@H]1CCCN2CCCCC12 (stereo not given in full)	i	·
O=C1NN(c2ccccc2)C(=O)/C1=C\c1coc2ccc(O)cc2c1=O	-5.7*	-5.7
COc1ccc(CC(=O)Nc2ccccc2N2CCOCC2)cc1OC	i	0.11
C=C1CCN([C@@H](Cc2ccccc2)C(=O)NCc2ccc(Cl)cc2)S(=O)(=O)c2ccccc21	-6*	-6
O=C(c1ccccc1)N1CCN(c2ccc(Cl)cc2)CC1	i	·
CCOc1ccccc1N(C)C(=O)c1cn(C)c(=O)c2ccccc12	i	·
CN1CCN(S(=O)(=O)c2cccc(C(=O)Nc3ccccc3N3CCCCC3)c2)CC1	-6*	-6
CCn1cc(C2=NC(CC(C)C)CO2)c2ccccc21 (stereo not given)	i	·
CCCCc1ccc(NS(=O)(=O)c2cccs2)cc1	-5.9*	-5.9
O=C(NNC(=O)c1cc(-c2ccccc2)nc2ccccc12)Nc1cccc(Cl)c1	-6.3*	-6.3
CCOP(=O)(OCC)c1nc(-c2cccc3ccccc23)oc1N1CCCCC1	-6.1*	-6.1
O=C(N/N=C/c1ccccc1)c1ccc(OCc2ccccc2)cc1	i	0.39
Cn1c(=O)c2c(nc(CN3CCc4ccccc4C3)n2Cc2ccc(F)cc2)n(C)c1=O	i	·
COC(=O)c1cccc(Oc2cccc(Cl)n2)c1	i	·
CC1CCCCN1C(=O)CSc1nc(-c2ccccc2)cc(=O)[nH]1 (stereo not given)	i	0.32
COc1ccc(C2(CNC(=O)c3ccccc3)CCCC2)cc1OC	i	·
O=C(/C=C/c1ccc([N+](=O)[O-])cc1)c1ccco1	-7.3*	-7.3
CN(C1CCCCC1)S(=O)(=O)c1ccc(-c2ccccn2)s1	i	·
CCOCCCn1c(C)nc2c(c1=O)c1nc3ccccc3nc1n2CCC1=CCCCC1	-5.8*	-5.8
Cc1ccc(S(=O)(=O)c2c(C)nn(C(C)(C)C)c2OC(=O)C2CCCC2)cc1	i	·
COc1ccc(NC(=O)C(=O)N/N=C(\C)CC(=O)Nc2cc(C)ccn2)c(OC)c1	i	1
O=C(Nc1nnc(/C=C/c2ccccc2)s1)c1ccco1	i	1.3
CCCCS(=O)(=O)/C=C\C1C2C=CC(C2)C1S(=O)(=O)CCCC (stereo not given)	i	·
SMILES	KCNQ2 inh	KCNQ2 pot
CCOC(=O)C1CCCN(C(=O)c2cccc([N+](=O)[O-])c2C)C1 (stereo not given)	i	1.9
COc1ccccc1CNC(=O)N1CCN(c2ccccc2Cl)CC1	i	1.5
CC1CCCCC1NC(=S)NC(=O)c1sc2ccccc2c1Cl (stereo not given)	i	0.2
Cc1ccc(C)c(NC(=S)NNC(=O)c2sccc2C)c1	i	1.6
CC1CN(C(=O)N2c3ccccc3Sc3ccccc32)CC(C)O1 (stereo not given)	-6.2*	-6.2
O=c1c2ccccc2nc(SCc2cc([N+](=O)[O-])cc3c2OCOC3)n1-c1ccccc1	-6.1*	-6.1
Nc1nc(SCC(=O)Nc2cccc(Oc3ccccc3)c2)n[nH]1	i	6.4*
CCOC(=O)c1cc2c(=O)c3cc(C)ccc3oc2nc1C	i	1.5
Cc1cccc(-c2nc(CN3CCCC(C(=O)NC4CCCC4)C3)c(C)o2)c1 (stereo not given)	i	·
Cc1cc(C)c(S(=O)(=O)/N=C2\C=C(NS(=O)(=O)c3ccccc3)C(=O)c3ccccc32)c(C)c1	-5.7*	-5.7
Cc1ccc(NC(=O)CN(C)CC(=O)Nc2ccccc2-c2ccccc2)cc1	i	·
O=C(O)c1ccc(S(=O)(=O)N2CCCc3ccccc32)cc1	i	·
C=CCn1c(SCc2c(C)noc2C)nc2sc3c(c2c1=O)CCCCC3	-6.5*	-6.5
CCOC(=O)C(=CNc1ccc(S(N)(=O)=O)cc1)C(=O)OCC	i	·
O=C(Oc1ccc2ccc(=O)oc2c1)c1ccco1	i	·
CC(C)CC(=O)NC(Nc1ccccc1F)C(Cl)(Cl)Cl (stereo not given)	i	·
O=C(Cn1c(CCCO)nc2ccccc21)Nc1ccccc1-c1ccccc1	i	0.37
CCCCC(=O)Nc1ccc2c3c(cccc13)CC2	i	19*
CC(C)[C@H](NC(=O)c1ccccc1)C(=O)OCC(=O)NCCc1ccc(F)cc1	i	·
Cc1ccc(S(=O)(=O)NCCC(=O)Nc2ccc(C)cc2C(=O)c2ccccc2)cc1	i	5.4*
Clc1nnc(N/N=C/c2ccccc2)c2ccccc12	i	0.13
CCCSc1nc2cc(C)c(C)cc2n1CC(C)O (stereo not given)	i	·
